Some test systems named below: DU-145 prostate; K-562 leukemia; MALME-3M melanoma; MDA-MB-231 breast; RXF 393 renal; SF-268 CNS; SF-295 CNS; SF-539 CNS; UACC-257 melanoma; M14 melanoma; HCT-15 colon; SNB-75 CNS; SNB-19 CNS; U251 CNS; PC-3 prostate; SK-MEL-5 melanoma; UACC-62 melanoma; LOX IMVI melanoma; SK-MEL-28 melanoma.
Common to all, as to experiment: NCI-60 one-dose screen, 48 h (100 = growth as untreated, 0 = no growth, -100 = all killed)
Holding throughout (settings): 10 µM unless noted

Compounds without any hit were thinned out: in the full panel of roughly 83,000, 20% have a hit.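 Growth was measured after 48 h exposure to one concentration of compound in 96-well plates. Values under 10 count as active.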 A number with no mark means an inactive call. The source made the active and inactive calls.

As for `O=C1c2ccccc2C(=O)C1c1ccc(Br)cc1`, the growth in the experiment on DU-145 prostate was 118%; in the experiment on K-562 leukemia it was 104%; in the experiment with MALME-3M melanoma, 88.8%; with MDA-MB-231 breast it was 89.4%; with RXF 393 renal it was 121%; in the experiment with SF-268 CNS it was 113%. Moreover, the growth was 90.5% with SF-295 CNS; 104% with SF-539 CNS; 110% in the experiment on UACC-257 melanoma; 109% in the experiment with M14 melanoma; 92.7% with HCT-15 colon; 65% with SNB-75 CNS. In addition, the growth was 104% in the experiment with SNB-19 CNS; 95.8% with U251 CNS; 97.9% with PC-3 prostate; 107% in the experiment on SK-MEL-5 melanoma; 98.3% in the experiment on UACC-62 melanoma; 88.9% in the experiment with LOX IMVI melanoma. Moreover, in the experiment on SK-MEL-28 melanoma, the growth was 98%.
On to `Nc1[nH]n2cc(-c3ccc(F)cc3)nc2c1N=Nc1ccc(S(N)(=O)=O)cc1`, for which the growth in the experiment with DU-145 prostate is 70.2%; with K-562 leukemia it was 90.1%; in the experiment with MALME-3M melanoma it was 58.4%; in the experiment with MDA-MB-231 breast, 74.8%; in the experiment with RXF 393 renal, 60.4%; with SF-268 CNS, 76.7%. Also, the growth with SF-295 CNS was 98.2%; in the experiment with SF-539 CNS, 72.5%; in the experiment on UACC-257 melanoma, 99.6%; in the experiment with M14 melanoma it was 64.6%; with HCT-15 colon it was 60.4%; in the experiment on SNB-75 CNS it was 56.4%. In addition, the growth is 76.4% with U251 CNS; 80.6% with PC-3 prostate; 76.9% in the experiment with SK-MEL-5 melanoma; 71.4% with UACC-62 melanoma; 64.5% in the experiment with LOX IMVI melanoma; 84.8% with SK-MEL-28 melanoma.
With `CCOC(=O)c1c(C)c2c(n1Cc1ccccc1)CSCC2=O`, the growth in the experiment with DU-145 prostate was 30.8% [100 µM]; in the experiment with K-562 leukemia, 18.6% [100 µM]; with MALME-3M melanoma, -16.3% [100 µM] (active); with MDA-MB-231 breast, -2.2% [100 µM] (active); in the experiment on RXF 393 renal, 17.1% [100 µM]; in the experiment on SF-268 CNS it was 21.4% [100 µM]. Moreover, the growth in the experiment with SF-295 CNS is 3.06% [100 µM] (active); in the experiment with SF-539 CNS it was -23.7% [100 µM] (active); in the experiment with UACC-257 melanoma, 21.9% [100 µM]; in the experiment on M14 melanoma, -16% [100 µM] (active); in the experiment on HCT-15 colon, 11.7% [100 µM]; with SNB-75 CNS, -13.9% [100 µM] (active). In addition, the growth was 13.8% [100 µM] in the experiment with SNB-19 CNS; 17.5% [100 µM] in the experiment on U251 CNS; 7.17% [100 µM] (active) with PC-3 prostate; -86.5% [100 µM] (active) in the experiment on SK-MEL-5 melanoma; -35.4% [100 µM] (active) with UACC-62 melanoma; -24.4% [100 µM] (active) with LOX IMVI melanoma. Further, in the experiment on SK-MEL-28 melanoma, the growth was 27.8% [100 µM].
For the molecule `Nc1ccc(-c2csc(-n3[nH]c(=O)ccc3=O)n2)cc1`, the growth is 107% in the experiment on DU-145 prostate; 103% in the experiment with K-562 leukemia; 101% with MALME-3M melanoma; 101% with MDA-MB-231 breast; 93.8% in the experiment with RXF 393 renal; 102% in the experiment on SF-268 CNS. In addition, the growth is 102% with SF-295 CNS; 105% in the experiment with SF-539 CNS; 103% in the experiment on UACC-257 melanoma; 96.2% in the experiment with M14 melanoma; 89.1% in the experiment on HCT-15 colon; 99% with SNB-75 CNS. The growth with SNB-19 CNS was 98.6%; in the experiment on U251 CNS, 100%; in the experiment on PC-3 prostate, 96.2%; in the experiment with SK-MEL-5 melanoma it was -99.6% (active); in the experiment on UACC-62 melanoma it was 101%; in the experiment with LOX IMVI melanoma it was 102%. In the experiment with SK-MEL-28 melanoma, the growth is 108%.
Regarding `COc1ccc2cc(-c3ccnc4c(N=Nc5ccc(Cl)cc5)c(N)nn34)ccc2c1`, the growth in the experiment on DU-145 prostate was 105%; in the experiment on K-562 leukemia, 86.5%; in the experiment on MALME-3M melanoma it was 97.8%; in the experiment with MDA-MB-231 breast, 101%; with RXF 393 renal, 115%; with SF-268 CNS it was 101%. Further, the growth with SF-295 CNS was 102%; with SF-539 CNS, 103%; in the experiment on UACC-257 melanoma it was 84.2%; in the experiment with M14 melanoma, 92.8%; with HCT-15 colon it was 112%; in the experiment on SNB-75 CNS, 79.4%. For the same molecule, the growth with SNB-19 CNS was 92.4%; in the experiment with U251 CNS, 93.4%; in the experiment with PC-3 prostate, 89%; in the experiment with SK-MEL-5 melanoma, 97.5%; in the experiment on UACC-62 melanoma, 91.8%; in the experiment on LOX IMVI melanoma, 102%. The growth in the experiment on SK-MEL-28 melanoma was 99.2%.
Take `CN(C)CCCNC(=O)c1cncnc1Nc1ccc(OCc2cccc(F)c2)c(Cl)c1`: the growth in the experiment on DU-145 prostate was 23.4%; in the experiment with K-562 leukemia it was -57.7% (active); in the experiment on MALME-3M melanoma it was -11.7% (active); in the experiment on MDA-MB-231 breast it was -43.4% (active); in the experiment with RXF 393 renal it was 20.5%; in the experiment on SF-268 CNS, 34.5%. Also, the growth with SF-295 CNS was 71.9%; in the experiment on SF-539 CNS it was -71.2% (active); in the experiment on UACC-257 melanoma, -63.2% (active); in the experiment with M14 melanoma, -71.4% (active); with HCT-15 colon, -37.6% (active); in the experiment with SNB-75 CNS, -18.2% (active). Further, the growth was 57.3% in the experiment on SNB-19 CNS; -52.5% (active) with U251 CNS; 0.306% (active) with PC-3 prostate; 61.3% with SK-MEL-5 melanoma; -84.7% (active) in the experiment with UACC-62 melanoma; -88.1% (active) in the experiment on LOX IMVI melanoma. For the same molecule, in the experiment with SK-MEL-28 melanoma, the growth is -86.1% (active).
On to `CC1(C)N=C(N)N=C(N)N1c1cccc(CCc2ccccc2)c1`, for which the growth was 37.3% with DU-145 prostate; 23.1% in the experiment with K-562 leukemia; 79.1% in the experiment with MALME-3M melanoma; 68.9% in the experiment with MDA-MB-231 breast; 78.5% in the experiment on RXF 393 renal; 32.4% in the experiment on SF-268 CNS. The growth in the experiment with SF-295 CNS is 41.9%; in the experiment with SF-539 CNS, 23%; with UACC-257 melanoma, 39.3%; in the experiment with M14 melanoma, 55.4%; with HCT-15 colon, 85.8%; in the experiment on SNB-75 CNS, 63%. Moreover, the growth was 31.3% in the experiment on SNB-19 CNS; 38.1% with U251 CNS; 34.6% in the experiment on PC-3 prostate; 12% with SK-MEL-5 melanoma; 24.7% with UACC-62 melanoma; 24% with LOX IMVI melanoma. In addition, the growth in the experiment on SK-MEL-28 melanoma is 46.3%.
In the case of `Cc1cccc(-c2nc(Nc3ccc4ncsc4c3)c3ccccc3n2)n1`, the growth with DU-145 prostate is 90.6%; in the experiment with K-562 leukemia, 28.5%; with MALME-3M melanoma, 102%; in the experiment with MDA-MB-231 breast, 101%; in the experiment with RXF 393 renal, 78.8%; with SF-268 CNS, 98%. Further, the growth in the experiment on SF-295 CNS was 88.7%; in the experiment on SF-539 CNS, 98.1%; in the experiment with UACC-257 melanoma, 81.4%; with M14 melanoma it was 64%; in the experiment with HCT-15 colon, 70.7%; with SNB-75 CNS, 105%. Also, the growth is 102% in the experiment on SNB-19 CNS; 77% in the experiment with U251 CNS; 14.7% with PC-3 prostate; 42.4% in the experiment on SK-MEL-5 melanoma; 80.8% in the experiment on UACC-62 melanoma; 93.2% in the experiment on LOX IMVI melanoma. In the experiment on SK-MEL-28 melanoma, the growth is 98.2%.

Source of the values: PubChem BioAssay (NCI).
